About 770 (37%) of roughly 2,100 compounds were called active. Some of the results follow. A number with no mark means an inactive call.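 The calls were made as follows: active = by-eye trace score of 1 for enhancers or -1 for inhibitors, so actives lie on both sides (some results past the limit were not filed as active); inactive = score 0, or 3 fluorescent, or 4 baseline rise.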

The assay deals with G protein-activated inward rectifier potassium channel 2 (Homo sapiens) + G protein-activated inward rectifier potassium channel 1 (Homo sapiens) (UniProt P48051+P48549). The assay is described as follows: GIRK1/2 thallium flux modulators, retest, confirmation, cell-based, HEK293 rmGlu8/hGIRK1/2, FluoZin-2 (AID 623911). Particulars: HEK293 rmGlu8/hGIRK1/2, thallium flux FluoZin-2; actives lie on both sides; glutamate co-added at its EC20 level.
G protein-activated inward rectifier potassium channel 2 (Homo sapiens) + G protein-activated inward rectifier potassium channel 1 (Homo sapiens), sequence (P48051 whole entry, looked up): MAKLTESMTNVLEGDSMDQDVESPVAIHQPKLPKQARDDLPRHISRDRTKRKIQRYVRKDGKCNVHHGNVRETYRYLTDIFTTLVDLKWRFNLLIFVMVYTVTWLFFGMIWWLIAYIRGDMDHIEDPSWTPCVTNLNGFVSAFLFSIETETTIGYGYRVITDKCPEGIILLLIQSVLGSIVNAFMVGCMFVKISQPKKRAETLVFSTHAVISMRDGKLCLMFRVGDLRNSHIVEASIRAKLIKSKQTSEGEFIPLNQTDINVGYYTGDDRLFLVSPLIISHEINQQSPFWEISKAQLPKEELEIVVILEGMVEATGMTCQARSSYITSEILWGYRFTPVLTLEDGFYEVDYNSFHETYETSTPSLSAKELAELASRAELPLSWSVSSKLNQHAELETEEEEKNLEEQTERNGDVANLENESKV
G protein-activated inward rectifier potassium channel 2 (Homo sapiens) + G protein-activated inward rectifier potassium channel 1 (Homo sapiens), sequence (P48549 whole entry, looked up): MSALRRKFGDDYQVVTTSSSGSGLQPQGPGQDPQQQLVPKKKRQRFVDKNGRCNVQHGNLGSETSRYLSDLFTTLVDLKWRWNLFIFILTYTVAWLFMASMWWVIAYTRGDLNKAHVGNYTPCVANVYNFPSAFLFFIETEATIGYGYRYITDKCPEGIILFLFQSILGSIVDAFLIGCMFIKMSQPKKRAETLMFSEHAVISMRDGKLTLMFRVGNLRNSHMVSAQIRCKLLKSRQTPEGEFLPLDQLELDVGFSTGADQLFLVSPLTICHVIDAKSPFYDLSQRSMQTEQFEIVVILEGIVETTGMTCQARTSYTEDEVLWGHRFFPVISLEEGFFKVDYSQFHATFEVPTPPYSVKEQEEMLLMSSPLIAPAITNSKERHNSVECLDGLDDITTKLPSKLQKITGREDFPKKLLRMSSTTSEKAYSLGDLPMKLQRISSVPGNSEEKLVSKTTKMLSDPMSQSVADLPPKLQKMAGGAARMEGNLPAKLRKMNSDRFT
On to `COc1ccc2nc(N=Nc3ccc(O)c4ccccc34)sc2c1`, for which the manual score was 0. On to `CCCSc1nc(C)nc2c1c(=O)n(C)c(=O)n2C`, for which the manual score was 0. The value for `Cc1ccc(-c2csc3nc[nH]c(=S)c23)cc1C` was 1 (active).

Take `Cc1ccc(C(=O)NNC(=S)NC(=O)c2ccc(Cl)cc2Cl)cc1`: the manual score was 0.5. `O=c1c2ccccc2[nH]c(=S)n1CCCN1CCN(C2CCCCC2)CC1`: the manual score was -1 (active). As to `COc1cccc(-c2cc(C(=O)NC3CCCC3)no2)c1`, the manual score is 0. In the case of `CCC(C)NC(=O)CN1C(=O)CC(C)(C)S(=O)(=O)c2ccccc21` (stereo not given), the manual score is 0. With `CCOC(=O)c1ccccc1NC(=O)CSc1nnc(Cc2cccn2C)n1-c1ccc(F)cc1`, the manual score was -1 (active). As to `CCn1c2ccccc2c2cc(/C=N/n3cn[nH]c3=S)ccc21`, the manual score is 0. On to `COC(=O)[C@H]1CCCN1C(=O)Nc1cccc(Oc2c(F)c(F)c(F)c(F)c2F)c1`, for which the manual score is 0. The value for `C=CCNC(=S)Nc1sc2c(c1C(=O)OCC)CC(C(C)C)OC2` (stereo not given) was 1 (active); that for `O=C(CSc1ccc(-c2ccco2)nn1)c1ccccc1` was 0; that for `CCOC(=O)c1c(NC(=O)CSc2nnc(-c3ccncc3)n2Cc2ccco2)sc(C(C)=O)c1C` was -1 (active).

For the compound `CC(c1ccco1)N(C(=O)c1ccccc1NS(=O)(=O)c1cc([N+](=O)[O-])ccc1Cl)c1ccccn1` (stereo not given), the manual score is 0. The value for `COc1ccc(C(=O)N/N=C/c2ccc3cccc(OCc4ccccc4)c3n2)cc1` was 0; that for `CC1(C)CC(=O)C2=C(C1)N(c1ccccc1)C(N)=C(C#N)C2c1ccsc1` (stereo not given) was -1 (active). To `Cc1ccc(NC(=O)COC(=O)CCC(=O)c2ccc(Cl)cc2)cc1S(=O)(=O)N(C)C` belongs 1 (active); to `Fc1ccc2nc(Nc3nc4c(F)cc(F)cc4s3)sc2c1`, 0; to `O=c1cc(CN2CCOCC2)nc(C2CC2)[nH]1`, 0.

As to `CCN1CCN(c2ccc(NC(=O)CCc3c(C)nc4c(-c5ccccc5)c(C)nn4c3C)cc2)CC1`, the manual score is 0.

Consider `O=C(NC(=S)Nc1ccccn1)c1ccco1`, for which the manual score is 1 (active). To `CC(C)c1ccc(-c2noc(C3CCCN(S(C)(=O)=O)C3)n2)cc1` (stereo not given) belongs 0; to `C=CCNCc1cccn1-c1sc2c(c1C#N)CCCC2`, -1 (active). Take `Cc1cc(C)c2[nH]c(=S)cc(C)c2c1`: the manual score was 1 (active). As for `Cc1ccc(-c2cc(-c3ccccc3)[nH]c(=S)c2C#N)cc1`, the manual score is 1 (active). In the case of `CCOC(=O)c1ccc(N2C(=O)C(O)=C(C(C)=O)C2c2ccccc2)cc1` (stereo not given), the manual score was 0.

Take `O=S(=O)(c1ccc(-c2nnc(SCc3nnc(-c4ccccc4)o3)o2)cc1)N1CCCC1`: the manual score was 0. `Cc1ccccc1Nc1nc2nonc2nc1N1CCOCC1`: the manual score is 0.

In the case of `COc1ccccc1OCC(O)Cn1c(=N)n(Cc2ccccc2)c2ccccc21` (stereo not given), the manual score is -1 (active). For `CC1CCCN(S(=O)(=O)c2ccc(C(=O)Nc3nnc(-c4ccccc4Cl)o3)cc2)C1` (stereo not given), the manual score is 1 (active). Turning to `O=C(COc1ccc(Br)cc1Cl)NC(=S)N1CCc2ccccc21`, the manual score is 0.5. To `CC(C)OC(=O)/C(=C/c1cccnc1)NC(=O)c1ccccc1` belongs 0; to `O=C(NC(=S)Nc1cc([N+](=O)[O-])ccc1Cl)c1ccccc1`, 0; to `Cc1cccn2c(=O)c(/C=N/O)c(N3CCCC3)nc12`, 0.

For `COc1cc(C(=O)NC2CC3CCCC(C2)N3CC(=O)Nc2ccccc2)cc(OC)c1OC` (stereo not given), the manual score was -1 (active). The value for `CC1CCN(c2ccccc2NC(=S)NC(=O)c2ccco2)CC1` was 0; that for `COc1ccc(CCC(=O)NCc2cnn(C)c2)cc1` was 0; that for `COc1ccc2nc(/N=C/c3c(C)[nH]n(-c4ccc(C)cc4C)c3=O)sc2c1` was 1 (active). The value for `CCCn1nc2cc(C(=O)NCCc3ccc(C)cc3)ccc2c1OCC` was 0. Turning to `O=c1c2ccc(Cl)cc2[nH]c(=S)n1CCC1=CCCCC1`, the manual score is 0. In the case of `CC(=O)c1cccc(NC(=O)C2CCCN2S(=O)(=O)c2cccc3cccnc23)c1` (stereo not given), the manual score is 0. To `COC(=O)c1ccc2c(=O)n(CC3CCCO3)c(=S)[nH]c2c1` (stereo not given) belongs 0; to `CCCCOc1ccc(C(=O)NNC(=S)NC(=O)CC)cc1`, 1 (active). To `O=S(=O)(Cc1ccccc1)N1CCc2ccccc21` belongs 3; to `COc1ccc(C(=O)Nc2ccc(Oc3ncnc4sc(-c5ccccc5)cc34)cc2)cc1OC`, 0. `CCCN(CC1CC1)C(=S)Nc1ccc(Oc2ccccc2)cc1`: the manual score is 1 (active). To `COc1cccc(NC(=O)NC2(C(F)(F)F)Oc3ccccc3O2)c1` belongs 0; to `O=c1c(O)c(-c2cccs2)oc2ccc(Cl)cc12`, 3. Turning to `O=C(/C=C/c1cccs1)NC(=S)NNC(=O)Cc1cccs1`, the manual score was 0. The value for `CC(C)CCNC(=O)C(C)N(C(=O)Cn1nnc(-c2ccc(F)cc2)n1)C1CCCC1` (stereo not given) was 0.5; that for `Cc1ccccc1-c1nc(CS(=O)(=O)CC(=O)NCCCN2CCCC2)c(C)o1` was -1 (active); that for `O=C(O/N=C\c1ccc(N2CCCCC2)c([N+](=O)[O-])c1)c1c(F)cccc1F` was 0.

In the case of `CCSc1nc(-c2ccccc2)c(C#N)c(=O)[nH]1`, the manual score was 0. To `Cc1ccc(C)n1-c1ccc(C(=O)NN)cc1` belongs 0; to `CC1=NN(c2ccccc2)C(=O)C1C(=O)c1ccc(Cl)cc1` (stereo not given), 0.5; to `O=C(Nc1ncc(Br)s1)C(Cc1ccccc1)n1cccc1` (stereo not given), 1 (active). Consider `Cc1ccc(C)c(OCC(=O)Nc2nc3ccc([N+](=O)[O-])cc3s2)c1C`, for which the manual score was 0. Turning to `Cc1ccc2c(CC(=O)NC3CCCc4ccccc43)coc2c1` (stereo not given), the manual score was 0. `CC(=O)c1cccc(NC(=S)NC(=O)c2cccc(C)c2)c1`: the manual score is 0. As to `Cc1ccc(C)c(-n2nnnc2SCC(=O)Nc2cccc(-c3nnc4n3CCCCC4)c2)c1`, the manual score is 3. With `c1ccc2c(NC3CCCC3)nnc(NC3CCCC3)c2c1`, the manual score is -1 (active).

Take `CCOC(=O)/C(C#N)=C/C1=C(N2CCCC2)CC(C)(C)OC1`: the manual score is 0.

For the compound `O=S(=O)(c1ccccc1)N1CCN(C(=S)Nc2ccc(F)cc2)CC1`, the manual score was 0.

Regarding `C/C(=N\NC(=O)c1csc(C)c1C)c1ccc(Cl)s1`, the manual score was 0. For the compound `O=C(CC(=O)c1ccccc1O)c1cccc(F)c1`, the manual score was 1 (active). For `COc1cc(NC(=O)C(=O)NNC(=O)C2CCCCC2)c(OC)cc1Cl`, the manual score was 1 (active). As for `Cc1nc(SC2CCOC2=O)c2c(C)c(C)sc2n1` (stereo not given), the manual score is 1 (active). As for `CCOc1ccc(NC(=O)Cn2nnc(-c3ccccc3F)n2)cc1`, the manual score was 0.

Take `COc1ccc(-n2nnnc2SCC(=O)N2CCOCC2)cc1`: the manual score was -0.5.

For `CCc1ccc2nc(NC(=O)c3cc(C)on3)sc2c1`, the manual score is 1 (active).

As to `Cc1ccc(S(=O)(=O)N/N=C/c2ccc(OC3CSC3)cc2)cc1`, the manual score was 0. To `N#CC1=C(N)SC(N)=C(C#N)C1CCc1ccccc1` belongs 0.

With `COCCCN1C(=O)C(=O)/C(=C(/O)c2ccc(C)cc2)C1c1ccccc1` (stereo not given), the manual score is 0. With `COc1cc(NC(=O)CS(=O)(=O)c2ccc(C)cc2)cc(OC)c1OC`, the manual score was 0. For `Fc1cccc(C2NN=C(c3ccccc3)S2)c1` (stereo not given), the manual score is 1 (active).

The values above are taken from PubChem BioAssay AID623911 (Vanderbilt High Throughput Screening Facility, 2012).
